The results in this text go back to article PMC5515408, “Sequence-specific DNA binding by MYC/MAX to low-affinity non-E-box motifs”.

Whole data set: some 5,000 sequences, median “log2 normalized fluorescence” near 0.089, cut for the highest 2% near 0.81. Shown is part of a subset that was picked to be rich in the highest values.

Sequence of MYC (p64);MAX (p21), in MYC:MAX (P01106 16-454, chain 1 of 2): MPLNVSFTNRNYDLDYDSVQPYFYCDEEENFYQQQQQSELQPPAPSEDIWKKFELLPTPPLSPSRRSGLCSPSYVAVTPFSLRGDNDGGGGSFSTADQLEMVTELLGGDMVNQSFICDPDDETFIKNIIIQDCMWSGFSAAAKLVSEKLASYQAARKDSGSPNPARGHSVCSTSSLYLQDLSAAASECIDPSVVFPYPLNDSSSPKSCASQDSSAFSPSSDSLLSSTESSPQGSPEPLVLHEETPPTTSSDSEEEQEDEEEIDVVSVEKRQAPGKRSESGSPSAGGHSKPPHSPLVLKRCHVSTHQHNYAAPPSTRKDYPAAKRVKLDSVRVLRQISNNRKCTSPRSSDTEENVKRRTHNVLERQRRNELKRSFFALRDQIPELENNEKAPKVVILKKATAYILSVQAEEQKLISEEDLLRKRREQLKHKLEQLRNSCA
Sequence of MYC (p64);MAX (p21), in MYC:MAX (P61244 other isoform, or with tags, fused parts or gaps |, chain 2 of 2): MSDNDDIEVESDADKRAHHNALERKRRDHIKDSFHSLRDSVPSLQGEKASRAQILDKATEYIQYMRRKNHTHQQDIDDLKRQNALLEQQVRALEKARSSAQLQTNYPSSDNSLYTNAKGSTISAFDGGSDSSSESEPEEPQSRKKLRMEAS

In this assay the target is MYC (p64);MAX (p21), in MYC:MAX (human;human, UniProt P01106-1;P61244-2 1-439;1-151, |). Put plainly: protein-binding microarray (anti-MAX antibody); PBM: 15 mM Tris-HCl pH 7.5, 100 mM KCl, 0.075% NP40, 7.5 mM beta-mercaptoethanol, 375 ng/ul BSA, 8 ng/ul poly(dA-dT):(dA-dT), 550 ng complex, 60 min, room tempe; high values mean tight binding. The settings on record: protein: recombinant;recombinant; tags: 6xHis;6xHis; copies: 1;1; label: 3' end of printed strand (linker) attached to glass slide; dsDNA, one strand shown. The method, boiled down:
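Binding is reported as log2 normalized fluorescence. Recombinant His-tagged human MYC:MAX or MAX:MAX dimers expressed in E. coli (550 ng) were incubated with a custom Agilent glass array for 60 min at room temperature in Tris-KCl buffer, pH 7.5, containing NP40, BSA and poly(dA-dT) competitor. The array carried ~5000 unique 12-nt sequences, each spotted in triplicate and made double-stranded by primer extension, and bound protein was detected with anti-MAX and secondary antibodies and scanned at 543 nm.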
Regarding “CCGGCTGAGGTTTGGTATTAATAGCTAAGATTACTATATCGACG”, the binding signal was -0.0536 log2 normalized fluorescence.

Consider “CCGGCAGACAAGTGCTATTAATAGCTAAGATTACTATATCGACG”, for which the binding signal is 0.353 log2 normalized fluorescence. The value for “CCGGCTGAACTCGCGTATTAATAGCTAAGATTACTATATCGACG” was 0.276 log2 normalized fluorescence; that for “CCGGCTGACACGTAGTTTTAATAGCTAAGATTACTATATCGACG” was 0.406 log2 normalized fluorescence.

Regarding “CCGGCTGGGGCGTGGTATTAATAGCTAAGATTACTATATCGACG”, the binding signal is 0.471 log2 normalized fluorescence.

As for “CCGGCTGACACGTGACATTAATAGCTAAGATTACTATATCGACG”, the binding signal was 0.756 log2 normalized fluorescence. The figure for “CCGGCTGATGTTAGGTATTAATAGCTAAGATTACTATATCGACG” is 0.122 log2 normalized fluorescence.

As for “CCGGCTGAGAGACGGTATTAATAGCTAAGATTACTATATCGACG”, the binding signal was -0.00994 log2 normalized fluorescence. As to “CCGGCGGACACGTGGAGTTAATAGCTAAGATTACTATATCGACG”, the binding signal is 0.745 log2 normalized fluorescence. Consider “CCGGCTGGCACGTGGGATTAATAGCTAAGATTACTATATCGACG”, for which the binding signal is 0.708 log2 normalized fluorescence. For the sequence “CCGGCTGACTGGAGGTATTAATAGCTAAGATTACTATATCGACG”, the binding signal was 0.07 log2 normalized fluorescence. For “CCGGCGGACAGGTGGGATTAATAGCTAAGATTACTATATCGACG”, the binding signal is 0.375 log2 normalized fluorescence. The figure for “CCGGCTTAGACGTGGTATTAATAGCTAAGATTACTATATCGACG” is 0.235 log2 normalized fluorescence. The value for “CCGGCTGACACGTGATTTTAATAGCTAAGATTACTATATCGACG” was 0.626 log2 normalized fluorescence; that for “CCGGCTGAAATAGTGTATTAATAGCTAAGATTACTATATCGACG” was 0.0457 log2 normalized fluorescence; that for “CCGGCTGAGTGAGGGTATTAATAGCTAAGATTACTATATCGACG” was 0.097 log2 normalized fluorescence.

For the sequence “CCGGCTGAAGGACCGTATTAATAGCTAAGATTACTATATCGACG”, the binding signal was 0.0673 log2 normalized fluorescence.

Regarding “CCGGCTGGCACGTGGTGTTAATAGCTAAGATTACTATATCGACG”, the binding signal is 0.954 log2 normalized fluorescence.

As for “CCGGCAGACACTTGGTATTAATAGCTAAGATTACTATATCGACG”, the binding signal is 0.421 log2 normalized fluorescence. The figure for “CCGGCTGAAACTGAGTATTAATAGCTAAGATTACTATATCGACG” is 0.00205 log2 normalized fluorescence; for “CCGGCTCACACGTGGTTTTAATAGCTAAGATTACTATATCGACG” it is 0.78 log2 normalized fluorescence. As for “CCGGCTGACACGTGATCTTAATAGCTAAGATTACTATATCGACG”, the binding signal is 0.744 log2 normalized fluorescence. As for “CCGGCAAACACGTGGTATTAATAGCTAAGATTACTATATCGACG”, the binding signal is 1.02 log2 normalized fluorescence. As for “CCGGCCAGCACGTGGTATTAATAGCTAAGATTACTATATCGACG”, the binding signal was 0.793 log2 normalized fluorescence.

Regarding “CCGGCTGACCGTAAGTATTAATAGCTAAGATTACTATATCGACG”, the binding signal was 0.214 log2 normalized fluorescence.

Take “CCGGCTGACTCGTGGCATTAATAGCTAAGATTACTATATCGACG”: the binding signal was 0.584 log2 normalized fluorescence. The figure for “CCGGCTGAGCATGCGTATTAATAGCTAAGATTACTATATCGACG” is 0.461 log2 normalized fluorescence; for “CCGGCTGATGTTCTGTATTAATAGCTAAGATTACTATATCGACG” it is 0.261 log2 normalized fluorescence. The value for “CCGGCGGTCACGTGGTATTAATAGCTAAGATTACTATATCGACG” was 0.805 log2 normalized fluorescence. The figure for “CCGGCTGACACTTTGTATTAATAGCTAAGATTACTATATCGACG” is 0.302 log2 normalized fluorescence; for “CCGGCAAGCACGTGGTATTAATAGCTAAGATTACTATATCGACG” it is 0.835 log2 normalized fluorescence.

Regarding “CCGGCTGGGTCGTGGTATTAATAGCTAAGATTACTATATCGACG”, the binding signal was 0.0754 log2 normalized fluorescence. In the case of “CCGGCAGCCACGTTGTATTAATAGCTAAGATTACTATATCGACG”, the binding signal is 0.643 log2 normalized fluorescence. The value for “CCGGCAGACACGTCGTATTAATAGCTAAGATTACTATATCGACG” was 0.32 log2 normalized fluorescence; that for “CCGGCTGACACGTGGTTTTAATAGCTAAGATTACTATATCGACG” was 0.795 log2 normalized fluorescence; that for “CCGGCTGACACGTGGAATTAATAGCTAAGATTACTATATCGACG” was 0.698 log2 normalized fluorescence.

Regarding “CCGGCTGACCCTTGATATTAATAGCTAAGATTACTATATCGACG”, the binding signal was 0.0562 log2 normalized fluorescence. In the case of “CCGGCTGACACGTGCCCTTAATAGCTAAGATTACTATATCGACG”, the binding signal was 0.7 log2 normalized fluorescence. The figure for “CCGGCTGAGGGAGAGTATTAATAGCTAAGATTACTATATCGACG” is -0.0403 log2 normalized fluorescence; for “CCGGCGCACACGTGCTATTAATAGCTAAGATTACTATATCGACG” it is 0.875 log2 normalized fluorescence. The figure for “CCGGCGTCCACGTGGTATTAATAGCTAAGATTACTATATCGACG” is 0.808 log2 normalized fluorescence; for “CCGGCTGACACGTGCCGTTAATAGCTAAGATTACTATATCGACG” it is 0.783 log2 normalized fluorescence. Take “CCGGCAGACACGAGGTATTAATAGCTAAGATTACTATATCGACG”: the binding signal was 0.93 log2 normalized fluorescence. Regarding “CCGGCTGAAACAACGTATTAATAGCTAAGATTACTATATCGACG”, the binding signal was 0.159 log2 normalized fluorescence. For “CCGGCTGACGCGTCGTATTAATAGCTAAGATTACTATATCGACG”, the binding signal is 0.46 log2 normalized fluorescence. The figure for “CCGGCTGAAGGGGGGTATTAATAGCTAAGATTACTATATCGACG” is 0.855 log2 normalized fluorescence; for “CCGGCTGACAACTGGTTTTAATAGCTAAGATTACTATATCGACG” it is 0.195 log2 normalized fluorescence; for “CCGGCAGACACGCGGTCTTAATAGCTAAGATTACTATATCGACG” it is 0.8 log2 normalized fluorescence.

For the sequence “CCGGCTGACACGTGACGTTAATAGCTAAGATTACTATATCGACG”, the binding signal is 0.654 log2 normalized fluorescence. The value for “CCGGCCGACACGCGGTATTAATAGCTAAGATTACTATATCGACG” was 0.697 log2 normalized fluorescence; that for “CCGGCTGATCGCTTGTATTAATAGCTAAGATTACTATATCGACG” was -0.00084 log2 normalized fluorescence.

With “CCGGCCTTCACGTGGTATTAATAGCTAAGATTACTATATCGACG”, the binding signal was 0.765 log2 normalized fluorescence. As for “CCGGCCGCCACGTAGTATTAATAGCTAAGATTACTATATCGACG”, the binding signal is 0.312 log2 normalized fluorescence.
